Screening results (PubChem)
Compounds with a hit are over-represented: about 8% of the library has one in this group of screens.
LASV entry inh – Lassa virus entry inhibition. hit rate 4.1% among 18,000. Potency, µM (highest dose often 49.2 µM), inactives show top-dose activity change, negative = inhibition, actives largely listed as inhibitors. Lassa virus pseudotyped entry inhibition, cell-based qHTS
MARV entry inh – Marburg virus entry inhibition; Marburg virus pseudotype entry/binding inhibition, cell-based; Potency, µM (highest dose often 49.2 µM), for the others: at the top dose activity change, negative = inhibition, hits mostly inhibitors; hit rate 6.5% among 18,000
Starred values were filed as active, the others as inactive; ? = inconclusive; ! = not active in a repeat; [ ] = another dose, or the depositor's remark. Calls follow the shape of the full dose curve; tested in HEK293 cells. % is scaled to controls: 0 for no effect and ±100 for the full control effect; potency is read from the fitted curve at half-maximal effect.

SMILES	LASV entry inh	MARV entry inh
COc1ccc(C(=O)C2C3C4COC(O4)C(=O)C3C3C=Cc4ccccc4N32)c(OC)c1 (configuration not stated)	?	-11.1%
CCCCCCCC(=O)OCC(O)CO (configuration not stated)	0.5%	13.4%
O=C1C(Cl)=C(Cl)C(=O)C(Cl)=C1Cl	-27.7%	?
Cc1cccc(CNc2nc(-c3cccc(NS(C)(=O)=O)c3)nc3ccccc23)c1	-24.6%	?
CC(C)=NO[C@@H](C)CN1CCCc2nc(C)c(C)cc21	10.6%[8.59 µM]	-13.5%[8.59 µM]
CCCOC(=O)c1ccc(O)cc1	-16.2%[107 µM]	14.9%[107 µM]
Nc1c(S(=O)(=O)O)cc(Nc2cccc3ccccc23)c2c1C(=O)c1ccccc1C2=O	-15.2%	4.6%
C[N+]1(C)[C@@H]2CC[C@H]1CC(OC(=O)c1c[nH]c3ccccc13)C2 (some centres not stated)	-7.8%	6.1%
CO/C1=C\C(C)=C\[C@@H](C)[C@@H](O)[C@@H](C)C/C(C)=C/C=C\[C@H](OC)C([C@@H](C)[C@@H](O)[C@H](C)[C@@]2(O)C[C@@H](O)[C@H](C)C(C(C)C)O2)OC1=O (some centres not stated)	0.0231µM*	0.0146µM*
C=C1C([C@@H](O)C[C@H](C)C2O[C@@]3(CCCCO3)CC[C@H]2C)OC2CC[C@@]3(CC[C@@H](/C=C/[C@@H](C)C4CC(C)=C[C@]5(O4)O[C@H](C[C@@](C)(O)C(=O)O)CCC5O)O3)OC2[C@@H]1O (some centres not stated)	1.12µM*	?
Nc1nc(-c2nn(Cc3ccccc3F)c3ncccc23)ncc1C1CC1	0.891µM*	0.562µM*
COc1cccc2c1C(=O)c1c(O)c3c(c(O)c1C2=O)C[C@@](O)(C(=O)CO)C[C@@H]3O[C@H]1C[C@H](N)[C@H](O)[C@H](C)O1	20µM*!	0.282µM*!
O=C(CCCN1CCC2(CC1)C(=O)N(Cc1cccc(F)c1)CN2c1ccccc1)c1ccc(F)cc1	15.8µM*	8.91µM*
CCCCCCC(C)(C)c1cc(OC)c2c(c1)OC(C)(C)[C@@H]1CC=C(C)C[C@@H]21	-18.6%	5.3%
O=C(NC1CCN(Cc2ccccc2)C1)c1cnn(-c2ncc3c(n2)-c2ccccc2CC3)c1C1CC1 (configuration not stated)	-15.4%	5.01µM*
O=C(/C=C/C#Cc1cccc(NS(=O)(=O)c2ccccc2)c1)NO	10µM*	?
COc1ccc(CCN(C)CCc2ccc(OC)c(OC)c2)cc1OC	-12.6%	-28.6%
CCOc1ccc(N=C(C)Nc2ccc(OCC)cc2)cc1	-11.3%	11.2µM*
C[C@]12C=CC(=O)N[C@@H]1CC[C@@H]1[C@@H]2CC[C@]2(C)[C@@H](C(=O)Nc3cc(C(F)(F)F)ccc3C(F)(F)F)CC[C@@H]12	?	8.3%
NC(CCC(=O)NCS(=O)(=O)O)C(=O)O (configuration not stated)	-3.7%	15.6%
C/C=C1\C[N@@+]2(C)CC[C@@]34C(=C(C=O)[C@H]1C[C@H]32)Nc1ccccc14	-2.6%[17.8 µM]	-8.5%[17.8 µM]
COC(=O)[C@]1(C)CC[C@@]2(C)CC[C@@]3(C)C4=CCc5c(cc(O)c(O)c5C)[C@]4(C)CC[C@@]3(C)C2C1 (some centres not stated)	17.8µM*	?
OC1(c2ccc(Cl)c(C(F)(F)F)c2)CCN(CCCC(c2ccc(F)cc2)c2ccc(F)cc2)CC1	11.2µM*	2.82µM*
Cc1cc2c(c(-c3cnccn3)c1)OC(CNC(=O)c1ccc(-n3nc(C)cc3C)cc1)C2 (configuration not stated)	0.7%	-4.3%
CCn1c(=O)[nH]c2ccccc21	-2.3%	8.0%
SMILES	LASV entry inh	MARV entry inh
C=C1c2cccc(C(F)(F)F)c2O[C@H](C(=O)OCC)[C@@H]1CCC(C)C	4.4%	-12.1%
C[C@]12CC[C@@H]3c4ccc(O)cc4CC[C@H]3[C@@H]1CCC2=O	31.6µM*!	16.5%
CN(C)CCC(c1ccccc1)c1ccccn1 (configuration not stated)	-12.3%	?
C=C1C[C@]23C[C@@]1(O)CC[C@H]2[C@@]12C=C[C@H](O)C(C)(C(=O)O1)[C@H]2[C@@H]3CC(=O)O	-9.8%	-15.0%
O=S(=O)(c1cccc2cnccc12)N1CCNCC1	-3.9%	-19.3%
O=C1CCN(Cc2cccn2-c2ccccn2)CCN1Cc1ccccc1C(F)(F)F	-10.3%	-19.9%
Cc1oc(C)c(C(=O)Nc2ccccc2)c1C	-13.6%	3.1%
CCOP(=S)(OCC)OCCSCC	-6.7%	13.5%
COCOCCn1cc(CN2CCS(=O)(=O)N(Cc3ccc(-c4ccc(C)cc4)cc3)C(C(C)C)C2=O)nn1 (configuration not stated)	-7.3%	-38.1%
CCCCCCCCCCCCCCCCCCNC(=O)OC1CCN(C(=O)OC[C@H](COC(=O)N(Cc2cccc[n+]2CC)C(=O)c2ccccc2OC)OC)CC1	12.6µM*	11.2µM*
